Experimental findings from publication PMC10812921, “Transcriptional Coactivator BOB1 (OBF1, OCA-B) Modulates the Specificity of DNA Recognition by the POU-Domain Factors OCT1 and OCT2 in a Monomeric Configuration” are described below.

Test [1] deals with POU1 (OCT1 POU domain) (human, UniProt P14859 260-458). Briefly: EMSA-SELEX-seq; no BOB1; 20 mM Tris-HCl pH 7.6, 140 mM NaCl, 10% glycerol, 0.5 mM EDTA, 0.05% Triton X-100, 0.1 mg/mL BSA, 0.1 mg/mL poly(dI-dC), 5 mM DTT, room temperature, 20 min; high values mean tight binding. The settings on record: protein: recombinant; dsDNA, one strand shown. An outline of the steps: (§1)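 A double-stranded random 35-nt library (300 ng, PCR-amplified) was incubated with 30 ng tagged POU-domain protein, with or without 28 ng coactivator protein, in 20 μL Tris–HCl pH 7.6 binding buffer for 20 min at RT. The proteins had been expressed in E. coli BL21, purified under denaturing conditions and renatured. Complex bands from native 6% PAGE were eluted and PCR-amplified over four rounds, then sequenced on Illumina. For binding preference, the percentage of sequenced 8-mers matching a motif pattern was calculated.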
Sequence of POU1 (OCT1 POU domain) (P14859 260-458): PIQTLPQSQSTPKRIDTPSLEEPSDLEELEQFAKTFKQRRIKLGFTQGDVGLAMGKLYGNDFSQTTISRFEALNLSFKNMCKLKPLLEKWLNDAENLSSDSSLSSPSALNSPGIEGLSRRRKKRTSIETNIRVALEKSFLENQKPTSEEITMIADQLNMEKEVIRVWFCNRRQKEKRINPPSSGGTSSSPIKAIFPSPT
On the technique in general: Mobility shift assays separate free from complexed probe on a gel.

Test [2] addresses T1, POU2 (OCT2 POU domain) (human, UniProt P09086 175-386).
T1 sequence: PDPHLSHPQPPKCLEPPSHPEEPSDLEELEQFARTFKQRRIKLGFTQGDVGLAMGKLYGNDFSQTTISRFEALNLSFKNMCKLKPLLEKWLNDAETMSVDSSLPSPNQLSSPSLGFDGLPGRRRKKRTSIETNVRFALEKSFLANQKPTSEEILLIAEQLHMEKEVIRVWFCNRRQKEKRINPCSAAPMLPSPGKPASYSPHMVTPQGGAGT
Described as above. Particulars: protein: recombinant; dsDNA, one strand shown. In short, it runs like this:
as §1

Test [3] concerns the target POU1 (OCT1 POU domain);BOB1 (OBF1, OCA-B) (human;human, UniProt P14859;Q16633 260-458;1-256, |). Briefly: EMSA-SELEX-seq; with BOB1 (ternary complex band); 20 mM Tris-HCl pH 7.6, 140 mM NaCl, 10% glycerol, 0.5 mM EDTA, 0.05% Triton X-100, 0.1 mg/mL BSA, 0.1 mg/mL poly(dI-dC), 5 mM DTT, room temperature, 20 min; high values mean tight binding. The settings on record: protein: recombinant;recombinant; copies: 1;1; dsDNA, one strand shown. In short, it runs like this: as §1

Test [4] has as its target T2, POU2 (OCT2 POU domain);BOB1 (OBF1, OCA-B) (human;human, UniProt P09086;Q16633 175-386;1-256, |).
T2 sequence 1: T1 sequence
T2 sequence 2: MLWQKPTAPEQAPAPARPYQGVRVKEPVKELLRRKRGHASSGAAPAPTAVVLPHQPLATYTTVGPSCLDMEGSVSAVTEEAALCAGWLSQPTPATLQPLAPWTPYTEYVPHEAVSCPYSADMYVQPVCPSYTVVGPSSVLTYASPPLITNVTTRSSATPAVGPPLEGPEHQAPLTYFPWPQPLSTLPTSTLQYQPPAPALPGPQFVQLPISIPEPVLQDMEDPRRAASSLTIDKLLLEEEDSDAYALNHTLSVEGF
The description is as above. Particulars: protein: recombinant;recombinant; copies: 1;1; dsDNA, one strand shown. An outline of the steps: as §1

As to ATAGAAAA, the binding signal in test [1] is 0.0767 % of ANNNNAAN 8-mers; in test [2] it was 0.0771 % of ANNNNAAN 8-mers; in test [3], 0.0695 % of ANNNNAAN 8-mers; in test [4] it was 0.0619 % of ANNNNAAN 8-mers.
Take ACATCAAG: the binding signal was 0.024 % of ANNNNAAN 8-mers in test [1], 0.0351 % of ANNNNAAN 8-mers in test [2], 0.0265 % of ANNNNAAN 8-mers in test [3] and 0.033 % of ANNNNAAN 8-mers in test [4].
As to ATGGTAAA, the binding signal is 0.182 % of ANNNNAAN 8-mers in test [1], 0.191 % of ANNNNAAN 8-mers in test [2], 0.105 % of ANNNNAAN 8-mers in test [3] and 0.106 % of ANNNNAAN 8-mers in test [4].
With AACCCAAA, the binding signal in test [1] is 0.0233 % of ANNNNAAN 8-mers; in test [2], 0.0173 % of ANNNNAAN 8-mers; in test [3] it was 0.0277 % of ANNNNAAN 8-mers; in test [4] it was 0.0206 % of ANNNNAAN 8-mers.
For ACTTAAAC, in that order: 0.0336 % of ANNNNAAN 8-mers, 0.046 % of ANNNNAAN 8-mers, 0.0277 % of ANNNNAAN 8-mers and 0.0355 % of ANNNNAAN 8-mers.
In the case of AGTCTAAA, the binding signal in test [1] was 0.037 % of ANNNNAAN 8-mers; in test [2] it was 0.0501 % of ANNNNAAN 8-mers; in test [3], 0.0398 % of ANNNNAAN 8-mers; in test [4] it was 0.0504 % of ANNNNAAN 8-mers.
For the sequence AGCGTAAT, the binding signal in test [1] is 0.0591 % of ANNNNAAN 8-mers; in test [2], 0.0748 % of ANNNNAAN 8-mers; in test [3] it was 0.0382 % of ANNNNAAN 8-mers; in test [4], 0.0611 % of ANNNNAAN 8-mers.
The corresponding values for ACCGGAAT are 0.0412 % of ANNNNAAN 8-mers, 0.0489 % of ANNNNAAN 8-mers, 0.0398 % of ANNNNAAN 8-mers and 0.0454 % of ANNNNAAN 8-mers.
Consider ACATGAAT, for which the binding signal is 0.151 % of ANNNNAAN 8-mers in test [1], 0.179 % of ANNNNAAN 8-mers in test [2], 0.0773 % of ANNNNAAN 8-mers in test [3] and 0.0925 % of ANNNNAAN 8-mers in test [4].
As for ATTTAAAG, the binding signal in test [1] is 0.183 % of ANNNNAAN 8-mers; in test [2], 0.185 % of ANNNNAAN 8-mers; in test [3], 0.152 % of ANNNNAAN 8-mers; in test [4], 0.0759 % of ANNNNAAN 8-mers.
The corresponding values for ATGCCAAC are 0.0225 % of ANNNNAAN 8-mers, 0.0293 % of ANNNNAAN 8-mers, 0.025 % of ANNNNAAN 8-mers and 0.0124 % of ANNNNAAN 8-mers.
Consider AAGTGAAC, for which the binding signal in test [1] is 0.0233 % of ANNNNAAN 8-mers; in test [2], 0.0305 % of ANNNNAAN 8-mers; in test [3], 0.0254 % of ANNNNAAN 8-mers; in test [4], 0.0388 % of ANNNNAAN 8-mers.
The corresponding values for ACGCGAAT are 0.0389 % of ANNNNAAN 8-mers, 0.0512 % of ANNNNAAN 8-mers, 0.0336 % of ANNNNAAN 8-mers and 0.0371 % of ANNNNAAN 8-mers.
For AAGAGAAG, in that order: 0.0339 % of ANNNNAAN 8-mers, 0.0403 % of ANNNNAAN 8-mers, 0.0402 % of ANNNNAAN 8-mers and 0.0438 % of ANNNNAAN 8-mers.
As for AGTACAAT, the binding signal was 0.0416 % of ANNNNAAN 8-mers in test [1], 0.0426 % of ANNNNAAN 8-mers in test [2], 0.0386 % of ANNNNAAN 8-mers in test [3] and 0.0462 % of ANNNNAAN 8-mers in test [4].
On to ACTCTAAG, for which the binding signal in test [1] is 0.0214 % of ANNNNAAN 8-mers; in test [2], 0.0224 % of ANNNNAAN 8-mers; in test [3] it was 0.0258 % of ANNNNAAN 8-mers; in test [4], 0.0206 % of ANNNNAAN 8-mers.
On to ATAGCAAT, for which the binding signal in test [1] was 0.0515 % of ANNNNAAN 8-mers; in test [2], 0.0495 % of ANNNNAAN 8-mers; in test [3] it was 0.0445 % of ANNNNAAN 8-mers; in test [4] it was 0.0487 % of ANNNNAAN 8-mers.
For ATCCTAAC, in that order: 0.0172 % of ANNNNAAN 8-mers, 0.0299 % of ANNNNAAN 8-mers, 0.023 % of ANNNNAAN 8-mers and 0.0355 % of ANNNNAAN 8-mers.
For AGCTTAAT, in that order: 0.0645 % of ANNNNAAN 8-mers, 0.0972 % of ANNNNAAN 8-mers, 0.0449 % of ANNNNAAN 8-mers and 0.0578 % of ANNNNAAN 8-mers.
For ACTATAAT, in that order: 0.0595 % of ANNNNAAN 8-mers, 0.0748 % of ANNNNAAN 8-mers, 0.0472 % of ANNNNAAN 8-mers and 0.0388 % of ANNNNAAN 8-mers.
For the sequence ACCCGAAG, the binding signal in test [1] was 0.0126 % of ANNNNAAN 8-mers; in test [2], 0.0109 % of ANNNNAAN 8-mers; in test [3], 0.0129 % of ANNNNAAN 8-mers; in test [4] it was 0.0132 % of ANNNNAAN 8-mers.
The corresponding values for AGTGGAAG are 0.0324 % of ANNNNAAN 8-mers, 0.0357 % of ANNNNAAN 8-mers, 0.0414 % of ANNNNAAN 8-mers and 0.0405 % of ANNNNAAN 8-mers.
On to AGGGAAAC, for which the binding signal in test [1] is 0.0648 % of ANNNNAAN 8-mers; in test [2], 0.0518 % of ANNNNAAN 8-mers; in test [3], 0.0991 % of ANNNNAAN 8-mers; in test [4] it was 0.0413 % of ANNNNAAN 8-mers.
As for AGTGTAAC, the binding signal was 0.0217 % of ANNNNAAN 8-mers in test [1], 0.015 % of ANNNNAAN 8-mers in test [2], 0.0234 % of ANNNNAAN 8-mers in test [3] and 0.0272 % of ANNNNAAN 8-mers in test [4].
The corresponding values for AGGTAAAC are 0.0534 % of ANNNNAAN 8-mers, 0.0558 % of ANNNNAAN 8-mers, 0.0792 % of ANNNNAAN 8-mers and 0.0537 % of ANNNNAAN 8-mers.
The corresponding values for AGTTTAAG are 0.05 % of ANNNNAAN 8-mers, 0.0656 % of ANNNNAAN 8-mers, 0.0519 % of ANNNNAAN 8-mers and 0.0504 % of ANNNNAAN 8-mers.
For AAGACAAG, in that order: 0.0259 % of ANNNNAAN 8-mers, 0.0305 % of ANNNNAAN 8-mers, 0.0261 % of ANNNNAAN 8-mers and 0.0281 % of ANNNNAAN 8-mers.
For the sequence AACTTAAG, the binding signal in test [1] was 0.0351 % of ANNNNAAN 8-mers; in test [2], 0.042 % of ANNNNAAN 8-mers; in test [3], 0.0363 % of ANNNNAAN 8-mers; in test [4] it was 0.0363 % of ANNNNAAN 8-mers.
Take ATATGAAA: the binding signal in test [1] was 0.159 % of ANNNNAAN 8-mers; in test [2] it was 0.164 % of ANNNNAAN 8-mers; in test [3] it was 0.226 % of ANNNNAAN 8-mers; in test [4] it was 0.239 % of ANNNNAAN 8-mers.
For AGAGAAAA, in that order: 0.0702 % of ANNNNAAN 8-mers, 0.065 % of ANNNNAAN 8-mers, 0.0574 % of ANNNNAAN 8-mers and 0.0504 % of ANNNNAAN 8-mers.
